Screening data as filed in PubChem.
E coli Lon inh – inhibits E. coli Lon protease | purified E. coli Lon protease, fluorescence polarization | inhibition, % at 7.94 µM | actives 0.42% (n = 360,000); in the data active = inhibition above about 13%, passing the limit was not always enough
Keap1 Nrf2 FP – inhibitors of human Keap1-Nrf2 protein-protein interaction. Keap1 Kelch-Nrf2 peptide fluorescence polarization, 1536-well. inhibition, % at 9.4 µM. actives 0.15% (n = 340,000). AID 504523; in the data active = inhibition above about 12%; inconclusive = no clear call, values can overlap the other calls; inactive = below about 7.3%;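 also: human Keap1 Kelch domain with fluorescein labeled Nrf2 9mer peptide probe; higher means more block of Keap1 binding to Nrf2 peptide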
EBV gp42 inh – EBV gp42 inhibition. Q1HVG2. Fluorescence polarization binding assay, mP read-out. inhibition, % (tested at 21.74 µM). actives 0.42% (n = 220,000); in the data active = inhibition above about 50%
GLD-1 TGE inh – GLD-1-TGE RNA interaction inhibition (C. elegans). Q17339. purified GLD-1 + fluorescein TGE RNA, fluorescence polarization. inhibition, % at 5.96 µM. actives 0.44% (n = 320,000). AID 2280;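 active = percent inhibition above a per-plate cutoff, the plate mean of test compounds plus 3 SD, cut at about 30% in these data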
LANA-H2B inh – blocks KSHV LANA binding to histone H2A/H2B. Q9QR71. cell-free LANA-H2A/H2B peptide, fluorescence polarization. inhibition, % (test concentration not listed). actives 0.6% (n = 320,000). AID 2629; in the data active = inhibition mostly above about 10%, no sharp cut-off; inactive = mostly below about 6.7%
Target sequence (Q9QR71 whole entry, looked up): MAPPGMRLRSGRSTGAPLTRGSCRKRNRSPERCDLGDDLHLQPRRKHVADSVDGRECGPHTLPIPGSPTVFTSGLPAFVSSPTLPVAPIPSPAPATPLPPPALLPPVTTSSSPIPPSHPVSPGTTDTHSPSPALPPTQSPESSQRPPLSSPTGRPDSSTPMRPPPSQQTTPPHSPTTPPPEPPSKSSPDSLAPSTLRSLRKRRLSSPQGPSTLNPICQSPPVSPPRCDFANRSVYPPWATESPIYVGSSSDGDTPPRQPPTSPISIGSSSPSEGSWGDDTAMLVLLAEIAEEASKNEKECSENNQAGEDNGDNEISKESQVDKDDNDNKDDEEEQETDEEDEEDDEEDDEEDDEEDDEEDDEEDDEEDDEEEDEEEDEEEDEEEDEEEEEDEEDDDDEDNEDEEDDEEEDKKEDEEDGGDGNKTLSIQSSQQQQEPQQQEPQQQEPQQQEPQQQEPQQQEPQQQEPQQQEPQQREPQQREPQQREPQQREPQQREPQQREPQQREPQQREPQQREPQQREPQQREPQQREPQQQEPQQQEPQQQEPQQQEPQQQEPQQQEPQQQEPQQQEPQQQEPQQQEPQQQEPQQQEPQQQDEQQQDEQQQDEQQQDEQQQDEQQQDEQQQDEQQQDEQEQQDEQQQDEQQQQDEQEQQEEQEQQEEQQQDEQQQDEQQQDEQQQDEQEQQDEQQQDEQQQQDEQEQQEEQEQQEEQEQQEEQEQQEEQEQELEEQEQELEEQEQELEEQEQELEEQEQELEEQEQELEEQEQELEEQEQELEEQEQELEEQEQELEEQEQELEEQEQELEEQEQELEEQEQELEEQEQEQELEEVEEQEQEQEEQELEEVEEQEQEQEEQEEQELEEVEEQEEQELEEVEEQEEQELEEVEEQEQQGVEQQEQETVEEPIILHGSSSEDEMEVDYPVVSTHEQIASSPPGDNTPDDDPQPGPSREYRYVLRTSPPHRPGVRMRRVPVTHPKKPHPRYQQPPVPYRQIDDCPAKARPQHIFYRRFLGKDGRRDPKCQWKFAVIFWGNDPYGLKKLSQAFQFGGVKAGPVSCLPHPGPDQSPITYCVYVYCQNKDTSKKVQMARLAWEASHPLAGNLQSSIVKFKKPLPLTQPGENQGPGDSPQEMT
LANA DNA inh – blocks KSHV LANA C-terminal domain binding to DNA; MBP-C-LANA/FAM-LBS DNA binding, fluorescence polarization; inhibition, % at 9 µM; actives 0.078% (n = 340,000); AID 504423;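 active = highest replicate inhibition at or above 60% at 9 µM, even if other replicates fall short; inactive = all replicates below 60% inhibition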
E coli Lon conf – E. coli Lon inhibition confirmation. inhibition, % at 7.94 µM. purified E. coli Lon, fluorescence polarization. AID 602230. actives 31% (n = 1,400). shares compounds with E coli Lon inh; in the data active = inhibition above about 16%
Large screens that a line does not name were inactive (follow-up assays come after a bar, where shown); ! = repeats disagree. Rows were chosen to be rich in hits. Some 1.5% of all compounds tested hit in one or more screens of this group.

O=C(Cn1nc(Cc2cccnc2)c2ccccc2c1=O)Nc1cc(F)ccc1F	none
OC(CN1CCCCC1)c1ccc(Br)cc1 (stereo unspecified)	none (no result: EBV gp42 inh, GLD-1 TGE inh, LANA-H2B inh)
COc1ccc(NC(=O)CSc2ccccc2)cn1	none
Cc1ccc(C(=O)N/N=C\c2ccc(Br)o2)o1	none
CC(C)(C)OC(=O)NC(Cc1ccccc1)C(=O)N1CCC(C(=O)NCC(=O)Nc2ccc(F)cc2)CC1 (stereo unspecified)	E coli Lon inh 22, GLD-1 TGE inh 57 (no result: EBV gp42 inh) | E coli Lon conf 43
CCOC(=O)c1sc2nc3c(SCC(=O)O)cc(C(=O)c4ccccc4O)cn3c(=O)c2c1C	none
CC(C)(O)C#Cc1ccc(C(=O)N2CCCC(CCC(=O)NCc3ccccc3F)C2)cc1 (stereo unspecified)	none (no result: EBV gp42 inh)
O=C1c2ccccc2-c2n[nH]c3cccc1c23	E coli Lon inh 23 (no result: EBV gp42 inh, GLD-1 TGE inh, LANA-H2B inh) | E coli Lon conf 33
CC(=O)N1c2ccc(S(=O)(=O)N3CCC(C(=O)Nc4cccc(C(F)(F)F)c4)CC3)cc2CC1C (stereo unspecified)	E coli Lon inh 27.6 (no result: EBV gp42 inh) | E coli Lon conf inactive
CCN1CCN(Cc2ccc(NC(=O)c3ccc(C)c(NC(=O)c4cccc5[nH]ccc45)c3)cc2C(F)(F)F)CC1	E coli Lon inh 13! | E coli Lon conf inactive
Cc1cccc(Cl)c1NC(=O)N1CCCN(c2ncccc2[N+](=O)[O-])CC1	E coli Lon inh 25 | E coli Lon conf inactive
O=C(NCCc1ccc2c(c1)OCCO2)c1cc(S(=O)(=O)N2CCCC2)ccc1Br	none (no result: EBV gp42 inh, GLD-1 TGE inh, LANA-H2B inh)
Cc1cc2cc(CNC(=O)c3ccc(S(=O)(=O)N4CCCC4)cc3)ccc2n1C	E coli Lon inh 23.4 | E coli Lon conf inactive
OC(CN1CCCCC1)c1ccc2c3c(cccc13)CC2 (stereo unspecified)	E coli Lon inh 69.7 (no result: EBV gp42 inh, GLD-1 TGE inh, LANA-H2B inh) | E coli Lon conf inactive
Cc1cccc(-c2cccc(NC(=O)C3CCCN(C(=O)c4csc(C)n4)C3)c2)c1 (stereo unspecified)	E coli Lon inh 78.9 (no result: EBV gp42 inh) | E coli Lon conf inactive
O=C(O)c1cc2ccccc2cc1Nc1ccccc1	none
N#Cc1c(N)sc(=S)c2c1CCCC2	E coli Lon inh 16, GLD-1 TGE inh 102 | E coli Lon conf inactive
N#C/C(=C(/O)c1cccs1)c1nc2ccccc2[nH]1	E coli Lon inh 16 | E coli Lon conf inactive
NNC(=O)CNC(=O)C12CC3CC(CC(C3)C1)C2	E coli Lon inh 16.6 | E coli Lon conf inactive
COc1ccc(S(=O)(=O)N2CCC(C(=O)Nc3ccc(F)cc3)CC2)c2cccnc12	none
COc1cccc(CN(C)C(=O)c2cc(-c3ccc(OC)c(OC)c3)nc3ccccc23)c1	E coli Lon inh 20 (no result: EBV gp42 inh, GLD-1 TGE inh) | E coli Lon conf inactive
CCN(CC)CC(=O)Nc1ccc(C)cc1C(=O)c1ccccc1	none
Cc1cnc(CNC(=O)c2csc([C@@H]3O[C@H](CO)[C@H](O)[C@H](O)[C@H]3O)n2)cn1	none (no result: Keap1 Nrf2 FP, EBV gp42 inh, GLD-1 TGE inh, LANA-H2B inh, LANA DNA inh)
CCC(NC(=O)CCl)c1ccc(C)cc1 (stereo unspecified)	none
Cc1ccc(C(=O)/C=C/c2ccco2)c(O)c1	none
CN(C)CCCN1C(=O)C2CCc3[nH]c4ccccc4c3C2C1=O (stereo unspecified)	E coli Lon inh 24 | E coli Lon conf inactive
CC(=O)c1c(Cl)nc2cccc3c2c1-c1ccccc1C3=O	E coli Lon inh 24 (no result: EBV gp42 inh) | E coli Lon conf 28
CCCc1cc(=O)n2nc(N3CCC(C(=O)N4CCN(c5cccc(OC)c5)CC4)CC3)sc2n1	E coli Lon inh 24.1 (no result: EBV gp42 inh) | E coli Lon conf inactive
COC(=O)c1ccc(NS(=O)(=O)c2ccc3c(c2)oc(=O)n3C)cc1	none
N#Cc1c(N2CCN(c3ccc([N+](=O)[O-])cc3)CC2)[n+](=O)c2ccc(Cl)cc2n1[O-]	E coli Lon inh 134 (no result: EBV gp42 inh, GLD-1 TGE inh, LANA-H2B inh) | E coli Lon conf 43
O=C(O)c1ccc(CN2C(=O)CSC2=S)cc1	E coli Lon inh 15.8 | E coli Lon conf inactive
CC(C)Cn1c(CCCNC(=O)c2ccco2)nc2ccccc21	none (no result: EBV gp42 inh)
COc1cccc(NC(=O)COC(=O)c2ccccc2C(=O)N2CCN(c3ccccc3)CC2)c1	E coli Lon inh 16.2, GLD-1 TGE inh 43.5 | E coli Lon conf inactive
CC(C(=O)N(C)C1CCS(=O)(=O)C1)N1C(=O)/C(=C/c2ccco2)SC1=S (stereo unspecified)	none (no result: EBV gp42 inh)
Cc1cc2nc3c(=O)n(CCc4ccccc4)c(=O)[nH]c3nc2cc1N	E coli Lon inh 166, EBV gp42 inh 158, GLD-1 TGE inh 189 | E coli Lon conf 89
CC(=O)Nc1cccc(NC(=O)CSc2nc(=O)n(CCN3CCOCC3)c3c2CCC3)c1	E coli Lon inh 105 (no result: EBV gp42 inh) | E coli Lon conf inactive
CCOc1ncccc1C(=O)OCC(=O)NC1CCCCCC1	none (no result: EBV gp42 inh, GLD-1 TGE inh, LANA-H2B inh)
N#CCCn1cc(C(=O)NCc2ccccc2)c(-c2cccs2)n1	none
O=C(COC(=O)CNS(=O)(=O)c1c(F)cccc1F)NC(=O)NC1CCCCC1	E coli Lon inh 27 (no result: EBV gp42 inh) | E coli Lon conf inactive
O=C(O)c1cccc(Nc2nc(-c3cc4ccccc4oc3=O)cs2)c1	none (no result: EBV gp42 inh, GLD-1 TGE inh)
COc1ccc(C2CC(=O)C(C=NCCCO)=C(O)C2)cc1 (stereo unspecified)	E coli Lon inh 44.2 (no result: EBV gp42 inh) | E coli Lon conf 42.4
CCOc1ccc(N=Cc2ccc([N+](=O)[O-])cc2)c(O)c1	E coli Lon inh 43 (no result: Keap1 Nrf2 FP, EBV gp42 inh, GLD-1 TGE inh, LANA-H2B inh, LANA DNA inh) | E coli Lon conf inactive
O=C1C[C@@H]2C(=O)N(c3ccccc3)C(=O)[C@@H]2[C@@H]2CN(S(=O)(=O)c3ccccc3)[C@@H](c3ccccc3)[C@H]12	none (no result: Keap1 Nrf2 FP, EBV gp42 inh, GLD-1 TGE inh, LANA-H2B inh, LANA DNA inh)
Cc1oc(/N=C/c2ccc(O)cc2O)c(C#N)c1C	E coli Lon inh 14, GLD-1 TGE inh 53 | E coli Lon conf inactive
COc1ccc(/C=N/N2CCN(C)CC2)c(OC)c1OC	E coli Lon inh 20 | E coli Lon conf inactive
N#Cc1cnc(SCC(=O)N2CCCC2)nc1N	E coli Lon inh 14 (no result: EBV gp42 inh) | E coli Lon conf inactive
C[C@H](O)[C@@H]1CN2CCc3c([nH]c4ccccc34)[C@@H]2C[C@@H]1N(C)C(=S)NCCc1ccccc1	E coli Lon inh 197 (no result: Keap1 Nrf2 FP, EBV gp42 inh, GLD-1 TGE inh, LANA-H2B inh, LANA DNA inh) | E coli Lon conf 121
CCC(=O)Nc1ccc(C(=O)CSc2nnc(-c3ccc(NS(=O)(=O)CC)cc3)o2)cc1OC	none
COC(=O)c1cc2c(C)c(C)c3ccccn3c-2c1C(=O)OC	E coli Lon inh 21.7, EBV gp42 inh 50.5, GLD-1 TGE inh 86.1 | E coli Lon conf 59.8
CCSC1=N/C(=C\c2ccc(-c3ccccc3[N+](=O)[O-])o2)C(=O)S1	E coli Lon inh 37, GLD-1 TGE inh 48 | E coli Lon conf inactive
CC(C)c1ccc(O)c(=O)cc1	none (no result: Keap1 Nrf2 FP, EBV gp42 inh, GLD-1 TGE inh, LANA-H2B inh, LANA DNA inh)
CC(=O)NCCc1ccc(C(=O)CSc2nnc(C3CC3)n2C2CC2)cc1	none (no result: EBV gp42 inh)
Cc1ccccc1C(=O)N1CCC1(C)C(=O)NC(C)C (stereo unspecified)	none (no result: Keap1 Nrf2 FP, EBV gp42 inh, GLD-1 TGE inh, LANA-H2B inh, LANA DNA inh)
